Screening data as filed in PubChem BioAssay.
Only some compounds are listed: those with a hit (about 3.9% of all), similar ones and a draw of the others.
PLCb3 inh: inhibitors of human phospholipase C beta3; Purified PLC-beta3, fluorogenic substrate, fluorescence; inhibition, % at 12.2 µM; actives 0.18% (n = 370,000); in the data active = inhibition above about 11%;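 note: 0% = median of compound wells on plate and 100% = full blocker control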
HIF activator: HIF pathway transcriptional activation | U2OS HRE-luciferase reporter, luminescence; normalized: DMSO 0%, desferrioxamine 100% | activation, % at 7.5 µM (by protocol) | actives 0.32% (n = 300,000) | AID 1910;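 active = mean activation of at least 10% of the iron chelator positive control signal, with at least half of replicates also reaching 10%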
sPLA2-III inh: Blocks human group III sPLA2 activity; actives 0.56% (n = 370,000); QFRET BODIPY PC-A2 liposome hydrolysis, fluorescence; AID 743126; Q9NZ20; inhibition, % at 12.2 µM;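 active = inhibition above mean plus 3 SD of compounds lying within the high and low control bounds, cut at about 19% in these data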;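 note: 0% = median of test compound wells and 100% = no enzyme DMSO wells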
AHR activator: activators of human aryl hydrocarbon receptor. P35869. AHR-responsive luciferase reporter cells, luminescence. activation, % at 5 µM. actives 2.5% (n = 320,000); in the data active = activation above about 47%;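 note: 0% = vehicle wells and 100% = reference agonist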
PLCg1 inh: blocks human PLC-gamma1 enzyme activity; actives 0.84% (n = 370,000); inhibition, % at 12.2 µM; P19174; purified PLC-gamma1, fluorogenic substrate, fluorescence; in the data active = inhibition above about 9.5%
Yeast superoxide: yeast age-related superoxide inhibition as caloric restriction mimetic. S. cerevisiae aged cells, superoxide DHE fluorescence; stronger effect = lower value. superoxide response (% of plate mean), % at 10 µM. actives 0.18% (n = 330,000);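 active = superoxide response under a set limit, about three screen SD below normal, cut at about 65% in these data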;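 note: yeast aged for seven days with compound at 30 °C before DHE staining; 100% = average MFI of all compound-treated wells on the plate with controls excluded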
* hit, by the source's call; i = inactive; / = not tested or not shown.

SMILES	PLCb3 inh	HIF activator	sPLA2-III inh	AHR activator	PLCg1 inh	Yeast superoxide
O=c1c2ccccc2nc(/C=C/c2ccccc2F)n1-c1ccccc1O	-70.9	-0.3	-42.9	22.0	-42.0	91.6
Cc1ccc(C(=O)N[C@@H](C)CN2C3=NC[C@@H](Cc4ccccc4)N3C[C@H]2Cc2ccc(O)cc2)cc1Br	5.5	-0.3	-23.2	5.8	12.9*	98.7
CCn1nc(-c2ccccc2)nc2c(=O)n(C)c(=O)nc1-2	/	-0.9	/	-3.3	/	228.8
Clc1ccccc1Nc1ncnc(-n2cccc2)n1	0.2	4.0	2.7	101.4*	-0.2	98.7
Cc1cc(OC(C)C(=O)NCc2ccncc2)c2c3c(c(=O)oc2c1)CCCC3 (configuration not stated)	-76.4	0.5	1.6	13.1	-50.9	119.0
Nc1ccc(Cc2ccc(N)cc2)cc1	10.7*	/	6.0	/	-0.7	/
CN1c2ccc([N+](=O)[O-])cc2CC2(C(=O)NC(=O)N(c3ccc(Br)cc3)C2=O)C1c1ccccc1 (configuration not stated)	1.3	-0.3	-4.7	75.7*	3.2	79.1
O=C1NC(=O)C2(Cc3ccccc3N3CCCC32)C(=O)N1c1ccccc1 (configuration not stated)	-48.1	-0.3	-14.4	23.5	-40.0	107.2
Cc1nc2c(=O)n(C)c(=O)nc-2n(C)n1	6.4	-5.0	-2.6	-16.7	59.8*	114.4
COc1ccc(OC(=O)N(C)C[C@H]2OCc3cnnn3CCCC(=O)N([C@@H](C)CO)C[C@@H]2C)cc1	0.5	/	6.5	/	3.2	/
Cc1ccc(C(=O)N[C@@H](C)CN2C3=NC[C@H](Cc4ccccc4)N3C[C@H]2Cc2ccc(O)cc2)cc1Br	/	0.5	/	8.9	/	100.8
O=C1NC(=O)C(CCc2ccncc2)(c2ccccc2)C(=O)N1	2.7	-0.4	7.7	1.9	2.8	103.2
NC(Cc1ccc(Cl)cc1)c1csc(Nc2ncccn2)n1 (configuration not stated)	1.3	/	3.2	/	1.1	/
O=C(c1cccnc1)N1Cc2ccccc2-n2nncc2C1	5.3	/	-1.0	/	3.0	/
Cc1c(P(=S)(c2ccccc2)c2ccccc2)c2ccccc2n1C	1.0	/	-0.1	/	-0.2	/
CCOC(=O)c1c(NS(=O)(=O)c2ccccc2)n(CCCOC)c2nc3ccccc3nc12	i	454.7*	-0.7	8.8	i	99.0
CC(NC(=O)OCc1ccccc1)[P+](=O)O (configuration not stated)	6.0	/	0.7	/	0.0	/
CCOP(=O)(C#CC(C)(C)C)C1(O)CCCCC1 (configuration not stated)	4.7	97.9*	1.7	-4.1	5.0	98.7
CCS(=O)(=O)Nc1cccc(C(=C2CCCCC2)c2cnc[nH]2)c1	-3.6	/	-37.4	57.9*	-2.8	99.7
CCOC(=O)c1c(C)n(Cc2ccco2)c2c1cc(O)c1ccccc12	-18.6	0.7	-10.3	51.3*	-14.7	81.3
CC(C)CCP(=O)(O)O	3.0	/	5.3	/	2.8	/
Clc1ccc(-c2nc3ccc(Cl)cn3c2CN2CCCCC2)cc1	-2.9	-0.3	10.1	/	1.9	98.9
COc1ccc(Cl)cc1N=Cc1c(O)n(C)c(=O)n(C)c1=O	-8.1	-2.8	4.9	7.3	-3.5	101.9
CCN1CCN(c2ccc([N+](=O)[O-])cc2C=C2C(=O)NC(=O)NC2=O)CC1	-11.5	24.2*	0.5	1.4	-7.8	103.9
CC1CCCC(NC(=O)CNC(=S)N2CC3CC(C2)c2cccc(=O)n2C3)C1C (configuration not stated)	-2.3	-0.2	3.9	1.2	1.0	95.0
SMILES	PLCb3 inh	HIF activator	sPLA2-III inh	AHR activator	PLCg1 inh	Yeast superoxide
Cc1cc(OCC(=O)NCc2ccncc2)c2c3c(c(=O)oc2c1)CCCC3	-41.9	-0.3	3.0	63.6*	-13.2	92.6
Cc1ccc(Cl)cc1N1CCN(CCN)CC1	3.9	0.1	-0.3	-1.4	16.3*	116.6
O=C(c1cccnc1)c1cc2ccccc2[nH]1	1.1	15.7*	2.8	24.9	2.5	121.8
C#C[C@]1(O)CC[C@H]2[C@@H]3[C@H](O)C[C@H]4C[C@@H](O)CC[C@]4(C)[C@H]3CC[C@@]21C	0.3	/	-10.1	/	-1.2	/
CCC(=NCc1cc(OC)cc(OC)c1)c1c(O)[nH]c(=O)[nH]c1=O	-2.5	66.0*	-5.1	13.7	-1.5	92.6
Clc1ccc(-c2nc3ccc(Cl)cn3c2CN2CCOCC2)cc1	-6.3	0.5	-3.2	62.1*	-4.6	97.8
FC(F)(F)c1ccc2c(c1)ncn2C1CCN(Cc2nnnn2C2CCCCC2)CC1	0.8	-0.5	-2.7	55.6*	-0.4	99.4
COc1ccc([C@@H]2C[C@H]3[C@@H](CN2)CON3C)cc1	0.0	/	-1.0	/	-0.5	/
COc1ccccc1N=Cc1c(O)n(C)c(=O)n(C)c1=O	-5.5	0.1	-1.4	73.3*	-4.9	100.3
c1cncc(C2Nc3cccc4cccc(c34)N2)c1	-20.1	0.4	-1.3	12.8	-11.5	89.1
CC(C)(C)c1ccc(O)c(N=Cc2c(O)ccc3ccccc23)c1	-10.7	3.9	-21.8	64.4*	-3.4	105.2
COC(=O)C1=C(c2ccc(F)cc2F)C[C@@H]2CC[C@H]1N2C(=O)NCc1ccco1	-7.8	/	-4.1	-0.8	-3.6	87.2
Fc1ccc(Cn2nnnc2CN2CCC(n3nnc4cc(C(F)(F)F)ccc43)CC2)cc1	-5.4	-0.6	7.0	0.3	7.5	109.2
CN(C)C(=O)Oc1ccc(Br)cc1C(=O)Nc1ccc(F)c(Cl)c1	-7.6	-0.4	0.0	66.9*	0.3	94.4
CCn1c(=O)cc(OCC(=O)N2CCN(Cc3ccc4c(c3)OCO4)CC2)c2ccccc21	-0.3	2.0	-0.8	54.9*	-1.7	112.2
Cc1cc(C)c(S(=O)(=O)NCC2CCC(C(=O)N3CCC4(CC3)OCCO4)CC2)c(C)c1 (configuration not stated)	-2.5	/	1.1	0.0	-0.1	107.6
CC(Cc1ccccc1)NC(=O)Cc1ccc([N+](=O)[O-])cc1 (configuration not stated)	0.3	0.7	2.4	1.6	9.8*	99.8
Nc1ccc(Cl)cc1	-0.7	/	5.4	/	-0.1	/
Cc1cccc(C(=O)NC(Oc2ccccc2)C(Cl)(Cl)Cl)c1 (configuration not stated)	-2.4	-0.2	5.4	50.2*	3.1	112.4
COCCCn1c(N)c(C(=O)OCCOC)c2nc3ccccc3nc21	i	0.2	14.0	8.1	i	79.7
Nc1c2c(nc3sc4c(c13)CCCC4)CCCCC2	-1.1	2.4	-0.6	57.9*	-2.1	102.7
Clc1cc(Cl)cc(CN2Cc3ccccc3-n3nncc3C2)c1	2.2	/	4.1	/	-0.2	/
CN1CCN(c2ccc(Cl)cc2N)CC1	-1.7	-0.3	-0.7	0.6	1.2	101.5
Cc1nn(Cc2ccccc2)c(Cl)c1C(=O)NC1CCCc2ccccc21 (configuration not stated)	0.1	0.1	-4.9	5.4	3.1	108.1
